High-throughput results from PubChem BioAssay.
VP16 counter: VP16 counterscreen qHTS for inhibitors of ROR gamma transcriptional activity | Drosophila S2 Gal4-VP16 UAS-luciferase, luminescence, 20 h | hit rate 3.5% among 310,000 | Potency, µM (highest dose often 53.6 µM), for inactives: at the highest dose activity, negative = inhibition, most hits filed as inhibitors;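 further: Gal4-VP16 expression switched on by copper sulfate through the metallothionein promoter; potency means the concentration at half of the fitted maximal effect; nearly all actives have a fitted effect of over 50% in size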
RORgamma inh: qHTS for inhibitors of ROR gamma transcriptional activity; Drosophila S2 Gal4-RORgamma UAS-luciferase reporter, 20 h; Potency, µM (highest dose often 53.6 µM), inactives show at the top dose activity change, negative = inhibition, hits mostly inhibitors; hit rate 5.4% among 310,000; AID 2551, 2010; further: potency means the concentration at half of the fitted maximal effect; nearly all actives have a fitted effect of over 60% in size
Target sequence (P51450 whole entry, looked up, the tested form may be a part): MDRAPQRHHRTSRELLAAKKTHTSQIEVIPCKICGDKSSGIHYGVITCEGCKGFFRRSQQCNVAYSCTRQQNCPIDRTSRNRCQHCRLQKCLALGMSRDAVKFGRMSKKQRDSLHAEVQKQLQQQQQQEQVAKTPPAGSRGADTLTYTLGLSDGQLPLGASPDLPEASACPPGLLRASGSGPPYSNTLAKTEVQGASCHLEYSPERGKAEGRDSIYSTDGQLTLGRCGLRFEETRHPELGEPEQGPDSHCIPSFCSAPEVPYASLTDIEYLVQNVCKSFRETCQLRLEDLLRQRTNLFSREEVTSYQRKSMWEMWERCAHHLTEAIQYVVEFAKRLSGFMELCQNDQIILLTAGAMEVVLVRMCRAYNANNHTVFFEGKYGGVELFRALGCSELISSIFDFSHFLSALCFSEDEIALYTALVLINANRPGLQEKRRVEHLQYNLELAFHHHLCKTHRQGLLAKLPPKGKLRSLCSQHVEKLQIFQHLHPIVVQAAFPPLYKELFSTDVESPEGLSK
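Luciferase reporter read in Schneider cells carrying Gal4-RORγ (mouse) and UAS-Photinus luciferase; cells given compound 1 h before 700 uM copper sulfate induction, then incubated 20 h at ambient temperature.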
ELG1 DNA repair: qHTS screen for small molecules that inhibit ELG1-dependent DNA repair in human embryonic kidney (HEK293T) cells expressing luciferase-tagged ELG1 | HEK293T ELG1-luciferase reporter, luminescence, 16 h; DNA damage induced by 5-fluorouridine | Potency, µM (series often up to 46.1 µM), for the others: at the top dose activity change, negative = inhibition, actives largely listed as inhibitors | hit rate 2.3% among 330,000; further: potency means the concentration at half of the fitted maximal effect; nearly all actives have a fitted effect of over 55% in size
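Luminescence from the luciferase reporter, measured 30 min after ONE-Glo reagent at room temperature, was the read-out. Beforehand, 2,000 cells per well were exposed for 16 hr at 37 °C to 5-fluorouridine together with compound or vehicle.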
TSHR antag: Antagonists of the Thyroid Stimulating Hormone Receptor: HTS campaign; AID 504810, 2011; hit rate 0.2% among 330,000; activity change, negative = inhibition, % at 11.5 µM; TSHR-expressing cells, TSH-stimulated cAMP HTRF, 2 h; stronger effect = lower value;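 active means activity change below a set negative limit, meaning inhibition stronger than a set level, cut at about -70% in these data; inconclusive means activity change between two set negative limits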
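Competitive HTRF cAMP read-out (cryptate anti-cAMP antibody, cAMP-d2; 30 min, room temperature) in freshly harvested TSHR cells. Compounds added before TSH at EC80 (4nM final), followed by 2 hours' incubation at 37 deg C.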
Coupling enz: qHTS Assay for Inhibitors of Fructose-1,6-bisphosphate Aldolase from Giardia Lamblia: Coupling assay counterscreen | coupling enzyme system counterscreen, AmpLite Red fluorescence | activity change, negative = inhibition, % at 58.2 µM, hits read low | hit rate 0.67% among 290,000; in the data active means activity change below about -30%
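Counterscreen lacking aldolase: glyceraldehyde-3-phosphate coupling-enzyme reagent preincubated 10 min at RT with compound (at 57.5 uM final), then substrate/coupling system with AmpLite Red added; fluorescence read at 525/598 nm after 20 min RT.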
* = called active by the depositor; u = inconclusive; x = no result shown. Only some compounds are listed: those with a hit (about 8% of all), similar ones and a draw of the others. Unless noted, the call rests on the fitted dose curve; in most records, active means well fitted curve in the direction sought with a large enough effect; inconclusive means small, poorly fitted or top-dose-only effect, or another doubt; inactive means no such curve, though single readings can be large; an effect the other way counts as inactive or inconclusive. On the % scale 0 is the no-effect control and ±100 the full control effect.

SMILES	VP16 counter	RORgamma inh	ELG1 DNA repair	TSHR antag	Coupling enz
N/C(=N\OC(=O)c1cc([N+](=O)[O-])ccc1Cl)c1ccccn1	u	4µM*	u	-20	2
COc1ccc(S(=O)(=O)Nc2ccccc2C(=O)N2CCOCC2)cc1Br	-4%	15%	5%	5	x
CCOc1ccc(NC(=O)CCCCn2c(=O)[nH]c3ccsc3c2=O)cc1	-8%	18%	26%	-4	-1
CC(=O)N/N=C/c1cc([N+](=O)[O-])ccc1OCCOc1ccccc1	-5%	4%	u	-2	0
COc1ccc(-c2nc3ccccc3n2OCC(=O)O)cc1	13µM*	u	u	-7	-15
CCc1c(C(=O)NNC(=S)NC2CCCCC2)csc1C	u	1.1µM*	1%	4	4
CSc1nc(N)nc2c1ncn2CC(=O)Nc1ccc(C)c(C)c1	x	x	6.5µM*	1	x
O=C1N/C(=N\N=C\c2ccco2)SC1Cc1ccccc1[N+](=O)[O-] (stereo not given)	5µM*	3.2µM*	19%	-10	2
COC1C=CO[C@@]2(C)Oc3c(C)c(O)c4c(O)c(c5c(nc6cc(C)ccn65)c4c3C2=O)NC(=O)/C(C)=C\C=CC(C)C(O)[C@@H](C)C(O)C(C)[C@@H](OC(C)=O)C1C (stereo not given in full)	-6%	-5%	x	x	-12
Cc1cnc(NC2=NCCC2)s1	u	7.1µM*	-18%	-3	0
CCN1C(=O)[C@H]2[C@@H](c3ccc(-c4ccccc4)cc3)N[C@@](CC(C)C)(C(=O)OC)[C@H]2C1=O	x	x	14%	9	x
NNC(=O)c1cc2cc3ccccc3nc2s1	-11%	13µM*	23%	-7	0
O=C(N/N=C/c1ccc([N+](=O)[O-])o1)C1CC1	4%	7.9µM*	u	-1	1
O=C(CNCc1ccc(Cl)cc1)Nc1ccc(C(=O)N2CCCCCC2)cc1	-3%	44%	-13%	11	4
O=C(O)C1CCCCC1C(=O)Nc1cc(C(F)(F)F)ccc1Cl (stereo not given)	-7%	33%	-11%	6	7
COc1ccc(NC(=O)c2ccc(NC(=O)CSc3nc(N)cc(=O)[nH]3)cc2)cc1	x	x	u	-1	x
Cc1ccc(C)c(-n2cc(CNCCCn3cccn3)c(-c3ccccc3)n2)c1	-7%	10µM*	-8%	10	1
O=C(N[C@@H](Cc1ccccc1)C(=O)OCc1ccccc1)c1nc[nH]c1C(=O)N1CCc2ccccc2C1	u	13µM*	14%	1	1
O=C(NNc1nc(-c2ccc(F)cc2)cs1)c1ccccc1	u	5µM*	u	9	3
Cc1cc2cc(CNS(=O)(=O)N(C)C)ccc2[nH]1	1%	0%	9%	8	-36*
Cc1nn(CCC(N)=S)c2nc(-c3cccs3)cc(C(F)(F)F)c12	6.3µM*	7.1µM*	u	6	1
CC(=O)c1ccc(OCc2ccc(Oc3c(Cl)cccc3[N+](=O)[O-])cc2)cc1	20µM*	u	12%	12	-1
CC(C)=C(NC(=O)c1ccccc1)C(=O)NCCc1nc2ccccc2[nH]1	3%	12%	9%	1	x
N=c1ccn(Cc2c(Cl)cccc2Cl)cc1	10µM*	u	12µM*	-6	0
COc1ccc(-n2c(-c3cc(-c4ccccc4)sc3N)n[nH]c2=S)cc1	u	2.5µM*	10%	-6	-1
COc1cccc(N=c2oc3ccccc3cc2-c2nc3ccccc3[nH]2)c1	u	7.9µM*	u	12	2
Cc1cccc(C(=O)OCC(=O)c2ccc(CC(=O)N3CCOCC3)s2)c1C	x	x	6%	12	x
